# Source: PubChem BioAssay
# Active and inactive are the calls of the source. Unless noted, the rule behind the calls is not given here.
# Key:
# [1] = A549 cell viability effects, profiling panel, calcein-AM fluorescence, 48 h, basal (AID 1162); conditions: higher = more signal; note: test concentration not given here
# [2] = adipocyte viability effects, profiling panel, cell-based, 3T3-L1 adipocytes, calcein-AM fluorescence, 48 h, basal (AID 1163); conditions: 3T3-L1 adipocytes viability, higher = more signal; note: test concentration not given here
# [3] = HepG2 cell viability effects, profiling panel, calcein-AM fluorescence, 48 h, basal (AID 1164); conditions: higher = more signal; note: test concentration not given here
# [4] = MM1S cell viability effects, profiling panel, calcein-AM fluorescence, 48 h, basal (AID 1165); conditions: higher = more signal;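 note: viability of MM1S multiple myeloma cells under basal unstimulated conditions; test concentration not given here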
# [5] = basal RPMI8226 viability, no added stimulus, profiling panel, cell-based, calcein-AM fluorescence, 48 h, PK04 Diversity Set (AID 1166); conditions: RPMI8226 myeloma viability, higher = more signal;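 note: cells grown under basal conditions without added stimulus; test concentration not given here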
# [6] = basal HepG2 mitochondrial membrane potential changes, profiling panel, cell-based, JC-1 fluorescence, 24 h, 100 nL compound (AID 1167); conditions: higher = more signal; note: test concentration not given here
# [7] = basal 3T3-L1 adipocyte mitochondrial potential changes, profiling panel, cell-based, JC-1 fluorescence, 3T3-L1 adipocytes, 24 h, 100 nL compound (AID 1168); conditions: JC-1 mitochondrial fluorescence, higher = more signal, called active from +8 up or from −8 down; note: test concentration not given here
# [8] = basal RPMI8226 mitochondrial membrane potential changes, profiling panel, cell-based, JC-1 fluorescence, 24 h, 100 nL compound (AID 1169); conditions: RPMI8226 myeloma, JC-1 mitochondrial potential fluorescence, higher = more signal; note: test concentration not given here
# [9] = basal MM1S mitochondrial membrane potential changes, profiling panel, cell-based, JC-1 fluorescence, 24 h, 100 nL compound (AID 1170); conditions: higher = more signal; note: test concentration not given here
# [10] = A549 lung cancer cell viability effects, profiling panel, resazurin fluorescence, 24 h, PK04 Diversity Set (AID 1171); conditions: higher = more signal, called active from +8 up or from −8 down; note: test concentration not given here
# [11] = HepG2 liver cancer cell viability effects, profiling panel, resazurin fluorescence, 24 h, PK04 Diversity Set (AID 1172); conditions: higher = more signal; note: test concentration not given here
# [12] = basal S. cerevisiae growth modulation, no modifier, primary screen, OD600, strain BY4716, 24 h, basal condition (AID 1173); conditions: OD600, 24 h, higher = more signal, called active from +8 up or from −8 down
# [13] = MM1S myeloma cell viability, profiling panel, resazurin fluorescence, basal, 24 h, PK04 Diversity Set (AID 1174); conditions: higher = more signal, called active from +8 up or from −8 down;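 note: MM1S multiple myeloma cell line; test concentration not given here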
# [14] = target: Dihydroorotate dehydrogenase (quinone), mitochondrial (Plasmodium falciparum (isolate 3D7)) (UniProt Q08210); assay: PfDHODH enzyme inhibitors, primary screen, biochemical, C-terminal His tag, absorbance 600 nm (AID 1175); conditions: DCIP absorbance 600 nm, higher = more signal, called active from +8 up or from −8 down;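 note: recombinant parasite enzyme with a five histidine tag at its C terminus; test concentration not given here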
# [15] = P. aeruginosa biofilm formation inhibitors, primary screen, strain PAO1, LB-PBS medium, absorbance 600 nm (AID 1176); note: test concentration not given here; conditions: P. aeruginosa PAO1 growth/biofilm, A600, 12 h; higher = more signal
# [16] = S. cerevisiae RM11-1a growth modifiers, primary screen, strain RM11-1a, OD600, basal, 24 h (AID 1177); conditions: OD600, 24 h, higher = more signal, called active from +8 up or from −8 down;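 note: cultures grown under basal conditions with no added stressor; test concentration not given here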
# [17] = E. coli acrAB mutant growth effects, primary screen, E. coli filamentation inducers, strain DRC39, OD650, 24 h (AID 1178); conditions: higher = more signal, called active from +8 up or from −8 down;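 note: growth measured as culture turbidity by optical density at 650 nm; test concentration not given here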
# [18] = E. coli acrAB mutant growth effects, primary screen, E. coli filamentation inducers, strain DRC39, OD650, 48 h (AID 1179);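 note: screen aims at cell division blockers that make cells filament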; conditions: E. coli DRC39 delta-acrAB growth, higher = more signal, called active from +8 up or from −8 down
# [19] = RPMI8226 myeloma cell viability, profiling panel, resazurin fluorescence, basal, 24 h, PK04 Diversity Set (AID 1180); conditions: higher = more signal;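 note: RPMI8826 multiple myeloma cell line at 5000 cells per well; test concentration not given here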
# [20] = target: E3 ubiquitin-protein ligase XIAP (Homo sapiens) (UniProt P98170); assay: XIAP binders, primary screen, biophysical, small-molecule microarray, fluorescence 635 nm (AID 1181); conditions: small-molecule microarray binding, higher = more signal;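 note: score merges 667 nm emission and signal to noise over triplicate slides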
# Chain of E3 ubiquitin-protein ligase XIAP (Homo sapiens) (P98170 whole entry, looked up): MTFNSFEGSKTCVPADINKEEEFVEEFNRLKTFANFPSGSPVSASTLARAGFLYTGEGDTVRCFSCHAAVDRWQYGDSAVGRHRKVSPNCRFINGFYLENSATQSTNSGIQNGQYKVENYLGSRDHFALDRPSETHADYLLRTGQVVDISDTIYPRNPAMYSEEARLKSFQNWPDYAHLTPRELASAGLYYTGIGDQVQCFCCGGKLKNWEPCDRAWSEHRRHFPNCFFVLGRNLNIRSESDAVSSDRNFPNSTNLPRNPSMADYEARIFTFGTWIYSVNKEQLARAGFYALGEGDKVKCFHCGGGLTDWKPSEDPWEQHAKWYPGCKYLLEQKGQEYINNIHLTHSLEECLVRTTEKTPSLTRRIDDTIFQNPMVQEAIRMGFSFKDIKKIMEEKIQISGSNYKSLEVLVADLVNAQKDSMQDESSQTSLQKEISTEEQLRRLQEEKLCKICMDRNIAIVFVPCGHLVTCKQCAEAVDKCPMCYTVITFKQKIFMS
# Chain of Dihydroorotate dehydrogenase (quinone), mitochondrial (Plasmodium falciparum (isolate 3D7)) (Q08210 whole entry, looked up): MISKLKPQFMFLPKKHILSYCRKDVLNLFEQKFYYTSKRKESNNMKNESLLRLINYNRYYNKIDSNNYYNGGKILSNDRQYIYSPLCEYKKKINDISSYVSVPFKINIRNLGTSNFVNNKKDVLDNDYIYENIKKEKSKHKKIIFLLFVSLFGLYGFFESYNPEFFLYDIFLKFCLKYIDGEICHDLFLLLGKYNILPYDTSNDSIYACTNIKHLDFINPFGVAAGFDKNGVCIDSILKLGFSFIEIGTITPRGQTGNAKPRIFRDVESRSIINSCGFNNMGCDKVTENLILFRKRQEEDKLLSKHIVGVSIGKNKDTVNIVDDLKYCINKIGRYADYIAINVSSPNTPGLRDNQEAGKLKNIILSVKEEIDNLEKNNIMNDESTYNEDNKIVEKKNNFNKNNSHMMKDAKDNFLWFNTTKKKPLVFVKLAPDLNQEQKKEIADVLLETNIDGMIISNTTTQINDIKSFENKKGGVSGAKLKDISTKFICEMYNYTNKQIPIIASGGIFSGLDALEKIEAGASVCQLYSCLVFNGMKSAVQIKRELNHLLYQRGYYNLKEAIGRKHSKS
SMILES,z-score [1],z-score [2],z-score [3],z-score [4],z-score [5],z-score [6],z-score [7],z-score [8],z-score [9],z-score [10],z-score [11],z-score [12],z-score [13],composite z-score [14],z-score [15],z-score [16],z-score [17],z-score [18],z-score [19],composite z-score [20]
CC(C)[Si](C#C[Si](C(C)C)(C(C)C)C(C)C)(O[C@H](C)c1cn(Cc2ccccc2)nn1)C(C)C,1.25,-0.425,0.592,0.636,-1.67,1.92,-0.367 (inactive),0.0518,-0.542,0.236 (inactive),0.0403,0.745 (inactive),1.74 (inactive),-0.348 (inactive),0.419 (inactive),-0.0006 (inactive),-0.118 (inactive),0.164 (inactive),0.776,0.013
CCOC(=O)C1=CCC(c2ccc(F)cc2)N(S(=O)(=O)c2ccc(C)cc2)C1 (stereo not given),-1.02,-1.12,-0.444,-0.434,-1.5,-0.717,-1.01 (inactive),0.641,-1.66,-0.0491 (inactive),-0.175,1.47 (inactive),-0.866 (inactive),-0.217 (inactive),0.766 (inactive),0.241 (inactive),-0.614 (inactive),-0.124 (inactive),-1.76,0.206
O=C1C[C@@](C(=O)NCc2ccccc2)(c2ccc([N+](=O)[O-])cc2)[C@@H](c2ccc(CO)cc2)N1CC12CC3CC(CC(C3)C1)C2,-0.702,0.0687,-0.487,-2.81,-4.32,2.17,0.112 (inactive),-0.552,-1.2,-3.09 (inactive),-1.63,0.229 (inactive),-3.64 (inactive),0.59 (inactive),1.06 (inactive),0.87 (inactive),-0.202 (inactive),0.368 (inactive),-4.75,0.0427
CCCCC(=C=CC[C@H](O)c1cccc(OCCO)c1)C[C@H](O)c1ccccn1,1.35,1.2,1.3,-0.497,1.43,1.17,-1.63 (inactive),0.0444,-1.1,2.05 (inactive),1.7,-1.1 (inactive),1.03 (inactive),-2.69 (inactive),-0.235 (inactive),-1.49 (inactive),1.58 (inactive),1.58 (inactive),1.83,-0.188
